Common to all, as to conditions: mRNA level, 48 h; actives raise or lower the signal
Read-out in test [1]: Cytochrome P450 4A22 (Homo sapiens) (UniProt Q5TCH4)
Put plainly: LTEA_HepaRG_CYP4A22: Life Technologies and Expression Analysis (LTEA) Assay for Cytochrome P450 4A22 (CYP4A22) using HepaRG (AID 2283495). The method, boiled down:
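Concentration-response (8 points, max 100 uM, 0.5% DMSO) in human HepaRG liver cells after 48 h exposure. CYP4A22 mRNA by TaqMan qRT-PCR with housekeeping-gene normalization.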

Read-out in test [2]: Cytochrome P450 7A1 (Homo sapiens) (UniProt P22680)
Put plainly: LTEA_HepaRG_CYP7A1: Life Technologies and Expression Analysis (LTEA) Assay for Cytochrome P450 7A1 (CYP7A1) using HepaRG (AID 2283496). The method, boiled down: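 Using 0.5% DMSO as vehicle and baseline, chemicals were tested in duplicate over an 8-point range from 100 uM on HepaRG cells for 48 h; qRT-PCR signals were normalised to ACTB, GAPDH and POLR2A.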

Read-out in test [3]: Glutathione S-Transferase (GSTA2), GSTA2 (gene 2939)
Put plainly: LTEA_HepaRG_GSTA2: Life Technologies and Expression Analysis (LTEA) Assay for Glutathione S-Transferase (GSTA2) using HepaRG (AID 2283497). In outline:
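GSTA2 transcript levels came from Fluidigm TaqMan qRT-PCR normalized to three housekeeping genes, fitted in both directions against DMSO. HepaRG cultures received chemicals for 48 h in serum-free induction medium (0.5% DMSO), 8 half-log concentrations up to 100 uM, duplicate.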

Read-out in test [4]: Glutamate-cysteine ligase catalytic (GCLC), GCLC (gene 2729)
Put plainly: LTEA_HepaRG_GCLC: Life Technologies and Expression Analysis (LTEA) Assay for Glutamate-cysteine ligase catalytic (GCLC) using HepaRG (AID 2283498). The method, boiled down:
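Expression by TaqMan qRT-PCR, normalized to three housekeeping genes (ACTB, GAPDH, POLR2A), with up- or down-regulation fitted against DMSO. HepaRG cells dosed in duplicate for 48 h with 8 half-log concentrations up to 100 uM, vehicle 0.5% DMSO.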

Read-out in test [5]: growth arrest and DNA damage 45 (GADD45G), GADD45G (gene 10912)
Put plainly: LTEA_HepaRG_GADD45G: Life Technologies and Expression Analysis (LTEA) Assay for growth arrest and DNA damage 45 (GADD45G) using HepaRG (AID 2283499). In outline: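 Concentration-response in HepaRG: 48 h dosing, 0.5% DMSO, highest level 100 uM. GADD45G expression by qRT-PCR, normalised to endogenous controls; bidirectional fit to DMSO.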

Read-out in test [6]: Glutamate-cysteine ligase regulatory (GCLM), GCLM (gene 2730)
Put plainly: LTEA_HepaRG_GCLM: Life Technologies and Expression Analysis (LTEA) Assay for Glutamate-cysteine ligase regulatory (GCLM) using HepaRG (AID 2283500). The method, boiled down: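 In this multiplexed HepaRG gene-expression assay, GCLM mRNA change after 48 h treatment (8 concentrations, max 100 uM) was scored against DMSO by bidirectional curve fitting.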

Read-out in test [7]: Glutathione S-transferase M3 (GSTM3), GSTM3 (gene 2947)
Put plainly: LTEA_HepaRG_GSTM3: Life Technologies and Expression Analysis (LTEA) Assay for Glutathione S-transferase M3 (GSTM3) using HepaRG (AID 2283501). The method, boiled down:
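Expression of GSTM3 is determined by qRT-PCR in human liver HepaRG cells treated 48 h with an 8-point half-log range from 100 uM in 0.5% DMSO.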

Read-out in test [8]: Heat shock 70 kDa protein 1 (HSPA1A), gene 3303
Put plainly: LTEA_HepaRG_HSPA1A: Life Technologies and Expression Analysis (LTEA) Assay for Heat shock 70 kDa protein 1 (HSPA1A) using HepaRG (AID 2283502). In outline:
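An oxidative-stress marker readout: HepaRG cells treated 48 h in duplicate with an eight-point series (highest 100 uM) had HSPA1A mRNA quantified by TaqMan qRT-PCR. Activity was fitted in both directions using 0.5% DMSO as baseline.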

Read-out in test [9]: Hypoxia-inducible factor 1-alpha (Homo sapiens) (UniProt Q16665)
Put plainly: LTEA_HepaRG_HIF1A: Life Technologies and Expression Analysis (LTEA) Assay for Hypoxia-inducible factor 1 (HIF1A) Trancription factor using HepaRG (AID 2283503).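 Note: HIF1A transcript by TaqMan qRT-PCR normalized to ACTB GAPDH and POLR2A.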 In outline:
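Gain- or loss-of-signal HIF1A mRNA changes are fitted against a DMSO baseline. HepaRG cultures receive eight concentrations, highest 100 uM, for 48 h in serum-free induction medium with 0.5% DMSO.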

Read-out in test [10]: 3-Hydroxy-3-Methylglutaryl-CoA Synthase 2 (HMGCS2), HMGCS2 (gene 3158)
Put plainly: LTEA_HepaRG_HMGCS2: Life Technologies and Expression Analysis (LTEA) Assay for 3-Hydroxy-3-Methylglutaryl-CoA Synthase 2 (HMGCS2) using HepaRG (AID 2283504). The method, boiled down: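 This steatosis marker was read as HMGCS2 mRNA change in HepaRG cells treated 48 h with up to 100 uM chemical. Normalisation used housekeeping genes; activity in either direction was fitted relative to 0.5% DMSO vehicle.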

Read-out in another test: HGF (gene 3082)
Put plainly: LTEA_HepaRG_HGF: Life Technologies and Expression Analysis (LTEA) Assay for Hepatocyte Growth Facto (HGF) using HepaRG (AID 2283505). The method, boiled down:
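Using HepaRG monolayers kept in 0.5% DMSO, chemicals were tested in duplicate over eight half-log concentrations from 100 uM for 48 h. Endpoint: HGF mRNA change relative to DMSO, normalized to ACTB/GAPDH/POLR2A.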

Read-out in test [11]: Insulin Like Growth Factor 1 (IGF1), IGF1 (gene 3479)
Put plainly: LTEA_HepaRG_IGF1: Life Technologies and Expression Analysis (LTEA) Assay for Insulin Like Growth Factor 1 (IGF1) using HepaRG (AID 2283506). In outline:
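Endpoint: IGF1 mRNA change by qRT-PCR, housekeeping-normalized, fitted bidirectionally relative to 0.5% DMSO vehicle. Human HepaRG cells were treated 48 h in serum-free induction medium, eight half-log concentrations topping at 100 uM.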

Read-out in test [12]: Intercellular Adhesion Molecule 1 (ICAM1), ICAM1 (gene 3383)
Put plainly: LTEA_HepaRG_ICAM1: Life Technologies and Expression Analysis (LTEA) Assay for Intercellular Adhesion Molecule 1 (ICAM1) using HepaRG (AID 2283507). In outline:
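Using the human liver line HepaRG, compounds are tested in duplicate over 48 h at concentrations up to 100 uM. Expression is determined by TaqMan qRT-PCR, normalized to endogenous controls, and analysed relative to 0.5% DMSO vehicle.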

Read-out in test [13]: Insulin-like growth factor-binding protein 1 (IGFBP1), IGFBP1 (gene 3484)
Put plainly: LTEA_HepaRG_IGFBP1: Life Technologies and Expression Analysis (LTEA) Assay for Insulin-like growth factor-binding protein 1 (IGFBP1) using HepaRG (AID 2283508). In outline:
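HepaRG, 48 h, 8 conc. (max 100 uM, half-log), duplicates, 0.5% DMSO. Readout: TaqMan qRT-PCR, ACTB/GAPDH/POLR2A normalisation. Fit: bidirectional vs DMSO.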

Read-out in test [14]: Interleukin 6 Receptor (IL6R), IL6R (gene 3570)
Put plainly: LTEA_HepaRG_IL6R: Life Technologies and Expression Analysis (LTEA) Assay for Interleukin 6 Receptor (IL6R) using HepaRG (AID 2283510). The method, boiled down:
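In this HepaRG screen, test chemicals act on cells for 48 h at up to 100 uM (eight half-log points, duplicate wells). IL6R expression is quantified by qRT-PCR after normalization to ACTB, GAPDH and POLR2A, with DMSO as baseline.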

Read-out in test [15]: Potassium channel subfamily K member 1 (KCNK1), KCNK1 (gene 3775)
Put plainly: LTEA_HepaRG_KCNK1: Life Technologies and Expression Analysis (LTEA) Assay for Potassium channel subfamily K member 1 (KCNK1) using HepaRG (AID 2283511). The method, boiled down:
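KCNK1 transcript measured by TaqMan qRT-PCR against three housekeeping genes, after HepaRG cells were treated 48 h with eight half-log concentrations (top 100 uM, 0.5% DMSO). Curves fitted bidirectionally relative to vehicle.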

Read-out in test [16]: Keratin 19 (KRT19), KRT19 (gene 3880)
Put plainly: LTEA_HepaRG_KRT19: Life Technologies and Expression Analysis (LTEA) Assay for Keratin 19 (KRT19) using HepaRG (AID 2283512). The method, boiled down:
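Readout is qRT-PCR of KRT19 mRNA, normalized to ACTB, GAPDH and POLR2A, from HepaRG cells treated 48 h with eight-point half-log dilutions topping at 100 uM. Activity in either direction is scored relative to 0.5% DMSO vehicle.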

Read-out in test [17]: JUN Transcription Factor, JUN (gene 3725)
Put plainly: LTEA_HepaRG_JUN: Life Technologies and Expression Analysis (LTEA) Assay for JUN Transcription Factor using HepaRG (AID 2283513). In outline:
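Gene-expression endpoint: JUN mRNA (qRT-PCR, normalized to three reference genes) in HepaRG cultures treated 48 h with chemicals, duplicate wells, 100 uM maximum with half-log dilutions; bidirectional fitting relative to 0.5% DMSO.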

Read-out in test [18]: Lipase C (LIPC), LIPC (gene 3990)
Put plainly: LTEA_HepaRG_LIPC: Life Technologies and Expression Analysis (LTEA) Assay for Lipase C (LIPC) using HepaRG (AID 2283514). In outline:
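LIPC expression was quantified by qRT-PCR against three housekeeping genes (ACTB, GAPDH, POLR2A). Differentiated human HepaRG cells received eight half-log doses (top 100 uM, 0.5% DMSO) in duplicate for 48 h; fitting bidirectional relative to DMSO.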

Read-out in test [19]: Interleukin 6 (IL6), IL6 (gene 3569)
Put plainly: LTEA_HepaRG_IL6: Life Technologies and Expression Analysis (LTEA) Assay for Interleukin 6 (IL6) using HepaRG (AID 2283509). In outline:
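Transcript levels, normalized to three housekeeping genes, were quantified by qRT-PCR after 48 h chemical treatment of HepaRG cells. Eight-point half-log series from 100 uM in 0.5% DMSO, duplicates. Fitted both directions against DMSO baseline.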

Consider 6 compounds from PubChem BioAssay (EPA / NIEHS).

The source made the active and inactive calls. Rule for the calls: active = hit-call score of the fitted dose curve at least 0.9, where 1 is the maximum; inactive = score below 0.9.

Chain of Hypoxia-inducible factor 1-alpha (Homo sapiens) (Q16665 whole entry, looked up): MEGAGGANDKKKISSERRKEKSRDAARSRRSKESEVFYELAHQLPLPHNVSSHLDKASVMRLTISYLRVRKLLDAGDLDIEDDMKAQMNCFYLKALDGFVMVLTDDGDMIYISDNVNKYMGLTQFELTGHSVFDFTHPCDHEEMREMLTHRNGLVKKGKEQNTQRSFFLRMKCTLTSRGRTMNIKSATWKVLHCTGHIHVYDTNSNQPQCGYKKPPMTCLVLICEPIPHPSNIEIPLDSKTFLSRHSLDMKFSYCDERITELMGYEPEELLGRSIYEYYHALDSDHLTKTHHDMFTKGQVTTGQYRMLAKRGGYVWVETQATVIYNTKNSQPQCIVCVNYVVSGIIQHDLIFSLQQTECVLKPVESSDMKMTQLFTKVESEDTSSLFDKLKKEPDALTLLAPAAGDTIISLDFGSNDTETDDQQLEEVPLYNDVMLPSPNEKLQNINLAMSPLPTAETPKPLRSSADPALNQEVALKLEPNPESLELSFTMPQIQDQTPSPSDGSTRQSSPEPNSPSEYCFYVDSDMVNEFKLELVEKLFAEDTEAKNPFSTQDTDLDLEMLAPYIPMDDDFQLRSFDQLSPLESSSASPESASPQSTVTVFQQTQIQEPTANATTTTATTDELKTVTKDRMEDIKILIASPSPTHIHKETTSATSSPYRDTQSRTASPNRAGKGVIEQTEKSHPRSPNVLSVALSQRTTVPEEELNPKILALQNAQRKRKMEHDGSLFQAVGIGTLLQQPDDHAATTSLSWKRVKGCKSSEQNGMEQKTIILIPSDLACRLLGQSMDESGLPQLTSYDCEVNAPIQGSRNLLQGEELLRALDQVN

As for `c1ccc2ccccc2c1`, the compound was classed as inactive in test [1], in [2], in test [3], in test [4], in test [5] and in [6]. Further, the compound was called inactive (in [7]; in test [8]; in test [9]; in test [10]; with HGF (gene 3082); in test [11]). In addition, the result in test [12], in test [13], in [14], in test [15], in [16] and in test [17] was inactive. Besides, the outcome in test [18] was inactive.

Turning to `COCC(C)OCC(C)OCC(C)O` (configuration not stated), the outcome in test [1], in test [2], in [3], in test [4], in test [6] and in [7] was inactive. In addition, the compound was classed as inactive (in [8]; in [9]; in test [10]; in the test with HGF (gene 3082); in test [11]; in [12]). Further, the call in test [13], in test [19], in [14], in test [16], in test [17] and in test [18] was inactive.

On to `CCCCCc1ccc(N)cc1`, for which the call in [1], in [2], in test [3], in [4], in test [5] and in test [6] was inactive. Further, the result in [8], in test [9], in [10], in test [11], in test [12] and in test [13] was inactive. The compound was classed as inactive in test [14], in test [16], in test [17] and in test [18].

In the case of `Cc1cccc2ccccc12`, the compound was called inactive in test [1], in [2], in test [3], in [4], in test [6] and in [7]. Moreover, the call (in [8]; in test [9]; in [10]; in the test with HGF (gene 3082); in [11]; in test [12]) was inactive. Also, the outcome in test [13], in test [19], in [14], in [16], in test [17] and in test [18] was inactive.

Regarding `CN1C(=O)N(c2ccccc2Br)Cc2cnc(Nc3ccc4c(c3)OCC(CO)O4)nc21` (configuration not stated), the AC50 (commonly the concentration at which the activity in the assay is half-maximal) in test [1] is 50 µM (active); in test [2], 72.8 µM (active); in test [3], 78 µM (active); in [4], 65.8 µM (active); in test [5] it was 66.6 µM (active); in test [8] it was 92.4 µM (active). Moreover, the AC50 is 1.33 µM (active) in test [9]; 75.4 µM (active) in test [10]; 32.7 µM (active) in [11]; 62.3 µM (active) in [13]; 6.5 µM (active) in test [16]; 12.1 µM (active) in test [17]. The AC50 in [18] is 71.8 µM (active). The call in test [6], in [7], in test [12], in [14] and in test [15] was inactive.

For the compound `CCCC(=O)OCCC(C)C`, the result in test [1], in test [2], in [3], in test [4], in test [5] and in test [6] was inactive. The call (in test [8]; in test [9]; in [10]; with HGF (gene 3082); in [11]; in [12]) was inactive. The outcome in test [13], in [14], in test [15], in test [16], in [17] and in [18] was inactive.
